# PubChem BioAssay (NCI)
# This is part of a sample that, as a whole, favours compounds with a hit. Of some 83,000 tested, about 20% had one in any assay.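 Step 1: grow cells in 96-well plates. Step 2: add test compound at a single concentration. Step 3: incubate 48 h. Step 4: record percent growth.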 Values without a mark were called inactive. Active and inactive are the calls of the source. Rule for the calls: active = growth percent below 10; inactive = the rest.
# What was measured:
# Experiment in all cases: NCI-60 one-dose screen, 48 h (100 = growth as untreated, 0 = no growth, -100 = all killed)
# Details in all cases: 10 µM unless noted
# SK-MEL-2 melanoma = tested on: SK-MEL-2 melanoma
# EKVX NSCLC = tested on: EKVX NSCLC
# SN12C renal = tested on: SN12C renal
# UO-31 renal = tested on: UO-31 renal
# TK-10 renal = tested on: TK-10 renal
# ACHN renal = tested on: ACHN renal
# CAKI-1 renal = tested on: CAKI-1 renal
# CCRF-CEM leukemia = tested on: CCRF-CEM leukemia
# MOLT-4 leukemia = tested on: MOLT-4 leukemia
# SR leukemia = tested on: SR leukemia
# RPMI-8226 leukemia = tested on: RPMI-8226 leukemia
# OVCAR-8 ovarian = tested on: OVCAR-8 ovarian
# OVCAR-5 ovarian = tested on: OVCAR-5 ovarian
# SK-OV-3 ovarian = tested on: SK-OV-3 ovarian
# IGROV1 ovarian = tested on: IGROV1 ovarian
# OVCAR-3 ovarian = tested on: OVCAR-3 ovarian
# HS 578T breast = tested on: HS 578T breast
# NCI/ADR-RES ovarian = tested on: NCI/ADR-RES ovarian
# A498 renal = tested on: A498 renal
# OVCAR-4 ovarian = tested on: OVCAR-4 ovarian
Compound,growth (SK-MEL-2 melanoma),growth (EKVX NSCLC),growth (SN12C renal),growth (UO-31 renal),growth (TK-10 renal),growth (ACHN renal),growth (CAKI-1 renal),growth (CCRF-CEM leukemia),growth (MOLT-4 leukemia),growth (SR leukemia),growth (RPMI-8226 leukemia),growth (OVCAR-8 ovarian),growth (OVCAR-5 ovarian),growth (SK-OV-3 ovarian),growth (IGROV1 ovarian),growth (OVCAR-3 ovarian),growth (HS 578T breast),growth (NCI/ADR-RES ovarian),growth (A498 renal),growth (OVCAR-4 ovarian)
O=C(CNc1nc(-c2cccc([N+](=O)[O-])c2)cs1)Nc1cccc([N+](=O)[O-])c1,9.35% (active),52.9%,-4.54% (active),-79.3% (active),-13.6% (active),-20.1% (active),-10.3% (active),-0.65% (active),6.77% (active),2.66% (active),-18.8% (active),-3.29% (active),-12.9% (active),-23.9% (active),-28.3% (active),5.33% (active),-11.8% (active),-11.4% (active),–,–
CCOc1ccc(NC2=C(Cl)C(=O)c3nc(C)ccc3C2=O)cc1,-49.8% (active),-97.5% (active),-57.3% (active),-65% (active),121%,-98.4% (active),–,0.626% (active),-46.7% (active),-27.4% (active),-19.3% (active),1.03% (active),54.8%,79.8%,-82.4% (active),-97.2% (active),49%,-15.6% (active),101%,-97.5% (active)
COC(=O)C[Se]C(=O)Cc1c(C)n(C(=O)c2ccc(Cl)cc2)c2ccc(OC)cc12,86.8%,15.1%,57.1%,9.87% (active),70.6%,53.2%,–,50.1%,67.1%,16.4%,90.8%,41.4%,15.4%,118%,16.8%,44.7%,29.8%,9.78% (active),70.6%,40.6%
O=C(NNc1nc2cc(F)ccc2n2c(CN3CCCC3)ccc12)c1cnccn1,46%,7.62% (active),21%,18.7%,40.2%,13.3%,–,6.67% (active),1.81% (active),4.32% (active),20.6%,13.9%,33.5%,16.8%,13.8%,4.58% (active),68.1%,0.656% (active),-1.87% (active),14.1%
COc1ccc(NC2=C(Cl)C(=O)c3nc(C)ccc3C2=O)cc1OC,100%,50.8%,90.5%,100%,149%,95%,–,15.3%,69.8%,0.922% (active),47.3%,92.6%,105%,91.8%,19.6%,13.2%,119%,94.7%,82.6%,71.4%
NC(N)=Nc1ccc(Oc2cccc(NC(N)=Nc3ccc(Cl)c(C(F)(F)F)c3)c2)cn1,59.5%,65.5%,25.2%,78.9%,69.3%,88.3%,–,23.9%,23.6%,-16.4% (active),27.9%,53.5%,41.8%,48.3%,-19.7% (active),3.55% (active),33.2%,95.4%,36.7%,52.7%
O=C(NCCn1ccnc1)c1ccc(-c2nc3ccc4[nH]ncc4c3c3c2CCCC3)cc1,45.3%,87.6%,81.6%,92.4%,77.7%,88.4%,–,19.5%,29.1%,2.67% (active),77.6%,77.2%,93.9%,63.1%,62.8%,36.7%,2.42% (active),102%,73.5%,66.3%
NS(=O)(=O)c1ccc(-n2cc(CN3CCNCC3)nn2)cc1,110%,104%,110%,92.9%,100%,109%,–,109%,103%,100%,110%,110%,106%,110%,112%,111%,111%,111%,107%,105%
